# Screens (PubChem)
# This is a sample that favours compounds with a hit; in the whole collection about 10% have one here.
# JMJD2A Tudor inh – qHTS Assay for Inhibitors of JMJD2A-Tudor Domain; 390,000 compounds, 4.4% hits; Lysine-specific demethylase 4A (Homo sapiens), O75164; AlphaScreen JMJD2A-Tudor / H3K4me3 peptide binding; AID 504339, 2011; Potency, µM (highest dose often 114 µM), for the others: at the top dose activity change, negative = inhibition, actives largely listed as inhibitors; further: on the % scale 0 is the no-effect control and ±100 the full control effect; nearly all actives have a fitted effect of over 50% in size
# GLS inhibitor – qHTS for Inhibitors of Glutaminase (GLS); GLS enzymatic activity, qHTS titration; Glutaminase kidney isoform, mitochondrial (Homo sapiens), O94925; Potency, µM (series often up to 45.5 µM), for the others: at the highest dose activity change, negative = inhibition, hits mostly inhibitors; 410,000 compounds, 0.21% hits; further: on the % scale 0 is the no-effect control and ±100 the full control effect
#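 hKGA; 45 mM KH2PO4 pH 8.2 + 0.02% Tween-20; cpd via pin tool; 1 mM Gln soln; GluOx/HRP/Amplex Red; RT 30 min; fluor. t0 & final.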
# G9a inh – qHTS Assay for Inhibitors of Histone Lysine Methyltransferase G9a | Histone-lysine N-methyltransferase EHMT2 (Homo sapiens), Q96KQ7 | G9a H3K9 monomethylation, AlphaScreen, 2 h | Potency, µM (doses to about 102 µM), for the others: at the top dose activity, negative = inhibition, actives largely listed as inhibitors | 350,000 compounds, 8.8% hits | AID 504332, 2011; further: on the % scale 0 is the no-effect control and ±100 the full control effect; nearly all actives have a fitted effect of over 75% in size
#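 Using a bead-based AlphaScreen, monomethylated H3K9 product from 2 h room-temperature reactions (G9a 20 nM, peptide 500 nM, SAM 20 uM) was detected with 0.5 ug/mL rabbit anti-H3K9me1 antibody.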
# HP1b chromo inh – HTS for Inhibitors of HP1-beta Chromodomain Interactions with Methylated Histone Tails | Chromobox protein homolog 1 (Homo sapiens), P83916 | 390,000 compounds, 0.56% hits | AlphaScreen HP1-beta / biotin-H3K9me3 peptide binding | Potency, µM (top dose mostly 114 µM), without a hit: at the top dose activity change, negative = inhibition, hits mostly inhibitors; further: nearly all actives have a fitted effect of over 70% in size
#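 AlphaScreen: HP1-beta (50 nM) preformed 30 min with biotin-H3(1-18)K9me3 peptide (50 nM) in PBS pH 7.4, 0.01% Tween-20. Compound added for 30 min at RT, then streptavidin donor/nickel chelate acceptor beads (10 ug/mL) for 30 min.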
# BAZ2B inh – qHTS Assay for Inhibitors of BAZ2B; Potency, µM (titrated, usually from 114 µM), for the others: top-dose activity change, negative = inhibition, hits mostly inhibitors; 360,000 compounds, 4.4% hits; AlphaScreen BAZ2B-H3K14Ac peptide displacement; Bromodomain adjacent to zinc finger domain protein 2B (Homo sapiens), Q9UIF8; further: on the % scale 0 is the no-effect control and ±100 the full control effect; nearly all actives have a fitted effect of over 60% in size
#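 Compounds, titrated to a top concentration of 110 uM, were incubated 30 min at room temperature with preformed BAZ2B/acetyl-K14 H3 peptide complex (50 nM each). Proximity signal was measured by AlphaScreen after 20 min with beads.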
# * hit, by the source's call; ? = inconclusive; . = no result shown; ! = not confirmed by another sample; [ ] = remark or other dose. The call rests on the fitted dose curve; in most records, active means well fitted curve in the direction sought with a large enough effect; inconclusive means small, poorly fitted or top-dose-only effect, or another doubt; inactive means no such curve, though single readings can be large; an effect the other way counts as inactive or inconclusive. Potency means the concentration at half of the fitted maximal effect.
SMILES,JMJD2A Tudor inh,GLS inhibitor,G9a inh,HP1b chromo inh,BAZ2B inh
CC1CCC(NC(=O)CCCn2sc3ccccc3c2=O)CC1 (stereo unspecified),?,19%,22µM*,10%,-16%
O=C(c1ccco1)N1CCN(CCOCCOc2cccc3ccccc23)CC1,-23%,4%,?,20%,?
CCOc1cc(/C=C2\SC(=S)N(NS(=O)(=O)c3ccc(C)cc3)C2=O)ccc1O,?,24%,.,-14%,.
COc1ccc(/C=N/Nc2nnc(C)n2N)cc1OC(C)=O,-11%,-26%,45µM*,23%,-25%
CCn1ccc(C(=O)NC2C(=O)N3C(C(=O)O)=C(C)CSC23)n1 (stereo unspecified),-7%,0%,22µM*,38%,?
CN(C)CCOc1ccccc1-c1ccccc1,0.89µM*,7%,-41%[2.33 µM],?,25µM*
COc1ccccc1N=Nc1nc(-c2ccccc2)c(-c2ccccc2)[nH]1,7.1µM*,-12%,?,-71%,10µM*
C/C(N)=C(/C#N)C(=O)COc1ncnc2ccc(Br)cc12,-8%[57.1 µM],-3%,1%,35%,-3%
CCOC(=O)CSc1c(-c2ccccc2)c2cc(Cl)ccc2[nH]c1=O,-11%,3%,23%[59 µM],32%,0%
Cc1nc2[nH]c(=S)n(C)c(=O)c2nc1C,89µM*,-1%,45µM*,15%,-11%
COc1ccc(N2CCN(c3nc4c(c(=O)n(C)c(=O)n4C)n3Cc3ccccc3)CC2)cc1,56µM*,44%,-49%[12.7 µM],?,45µM*
CC(=O)c1ccc2c(c1)C1C=CCC1C(c1ccncc1)N2 (stereo unspecified),?,5%,?,-9%,50µM*
CCOCCCNC(=O)CCC(=O)NNc1nc2ccccc2c2nc(C)nn12,-3%,16%,-29%,32%,?
COC(=O)c1ccc(-c2nc(O)c(C)s2)cc1,-29%,-15%,7.1µM*,?,?
CC(C)(CN1CCNCC1)NS(=O)(=O)c1ccc(Cl)cc1,-22%,7%,14%[12.7 µM],20%,7%
IC(I)I,.,11%,14µM*,.,.
CC1(C)Cc2cccc(OCC(O)CNCc3ccccn3)c2O1 (stereo unspecified),89µM*,9%,?,35%,?
COc1ccc(/C=N/NC(=O)CCOc2ccccc2C)cc1OC,-6%,0%,?,27%,-31%
O=C(O)CCSCC(=O)c1ccc2c(c1)OCCO2,?,11%,32µM*,73%,3%
O=C(NCc1nnc(SCC(=O)N2CCCC2)o1)c1c(F)cccc1F,4%,-1%,45%,26%,0%
c1ccc2oc(C3=NNC(=NC4CC4)SC3)cc2c1,?,18%,11µM*,-12%,?
CCOC(=O)C1CCN(Cc2ccc(OC)cc2OC)CC1,1.8µM*,0%,?,?,?
CCOC(=O)CSC1=C(C#N)C(=O)NC(c2ccc(OC)c(OC)c2)S1 (stereo unspecified),40µM*,13%,?,?,50µM*
O=C(NCCc1c[nH]c2ccccc12)c1cccc(S(=O)(=O)Nc2ccccc2Cl)c1,?,13%,?,-8%,?
CNc1nc(-c2c[nH]c3ccccc23)cs1,18µM*,-1%,35µM*,?,35µM*
SMILES,JMJD2A Tudor inh,GLS inhibitor,G9a inh,HP1b chromo inh,BAZ2B inh
CN(C)S(=O)(=O)c1cc(NC(=O)COC(=O)C2COc3ccccc3O2)ccc1Cl (stereo unspecified),-15%,0%,?,20%,.
O=[N+]([O-])c1ccc(Nc2nc(NCCO)nc(N3CCCC3)n2)cc1,-6%,-3%,45µM*,20%,3%
Cc1ccc(C(=O)NNC(=O)c2csc(N3CCOCC3)n2)o1,?,21%,-3%[0.501 µM],29%,?
O=C(O)c1cc(N/N=C/c2c[nH]c3ccccc23)ccc1Cl,?,14µM*,45µM*,-36%,?
CCN(CC)CCNC(=S)Nc1ccc2nc(N3CCN(C)CC3)cc(C)c2c1,-22%,61%,45µM*,52%,1%
Cc1ccc(NC(=S)NNc2ccc(C(=O)O)cc2[N+](=O)[O-])cc1C,7.9µM*,?,.,50µM*,.
O=C(CN1CCN(c2ccccc2O)CC1)NCCCc1ccccc1,-17%,5µM*,-45%,11%,.
O=C(NNS(=O)(=O)c1ccc(Br)cc1)c1ccccc1-n1cccc1,-11%,15%,15%,21%,-29%
COc1ccccc1N1CCN(/N=C/c2cc(OC)c(OC)c(OC)c2)CC1,?,24%,?,?,?
COc1ccc(C2C(C#N)=C(N)Oc3cc(N)ccc32)cc1 (stereo unspecified),-24%,0%,-12%,11%,-36%
Nc1nc(-c2ccc(-n3nncc3-c3ccco3)cc2)cs1,-35%,12%,-40%[59 µM],-13%,?
CCOc1ccc(/C=C2\SC(=S)N(Nc3ccccc3)C2=O)cc1OC,?,6%,7.1µM*,-19%,?
COC(=O)c1cn(C(=O)c2cc(Cl)ccc2Cl)c2ccccc12,5%,2%,22%[0.501 µM],28%,10%
Cc1cc(C)c(S(=O)(=O)c2ccc(F)cc2C)c(Cl)n1,-2%,16µM*,18%[2.33 µM],45%,11%
O=C(Nc1nc2n(n1)C(c1ccccc1)C=C(c1ccc(Cl)cc1)N2)c1ccco1 (stereo unspecified),?,-6%,?,11%,79µM*
COC(=O)C(C)N(C(=O)c1cccc(Cl)c1)c1c(C)cccc1C (stereo unspecified),-5%,0%,9%[59 µM],15%,64%
NNc1nc(Nc2ccccc2)nc(Nc2ccccc2)n1,-29%,-7%,35%,40%,22µM*
CCOC(=O)c1cc2c(=O)n3cccc(C)c3nc2n(Cc2ccco2)c1=NC(=O)c1cccnc1,?,-17%,8%[12.7 µM],15%,79µM*
COc1ccccc1Cc1c(-c2ccco2)nc2ccc(Cl)cn12,.,-3%,.,.,.
CC1(C)CC(=O)C2=C(C1)OC1=C(C(=O)CC(C)(C)C1)C2c1ccc(O)c([N+](=O)[O-])c1,-20%,7%,-27%,23%,-4%
